Values without a mark were called inactive. Calls of active or inactive are those of the source.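 The calls were made as follows: active = mean inhibition above 46.5%, the solvent-only control mean plus 3 SD; inactive = the rest.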

The target of the test is Nuclear receptor coactivator 2 (Homo sapiens) (UniProt Q15596). Kind of test: SRC2 coactivator transcriptional activity inhibitors, confirmation, cell-based, luminescence, HEK293, triplicate (AID 652008).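 Also: 0% = DMSO-treated cells and 100% = Gossypol at 36 µM.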 Particulars: HEK293 GAL4-SRC2 luciferase reporter, at 8.9 µM, stronger effect = higher value.
Sequence of Nuclear receptor coactivator 2 (Homo sapiens) (Q15596 whole entry, looked up, the tested form may be a part): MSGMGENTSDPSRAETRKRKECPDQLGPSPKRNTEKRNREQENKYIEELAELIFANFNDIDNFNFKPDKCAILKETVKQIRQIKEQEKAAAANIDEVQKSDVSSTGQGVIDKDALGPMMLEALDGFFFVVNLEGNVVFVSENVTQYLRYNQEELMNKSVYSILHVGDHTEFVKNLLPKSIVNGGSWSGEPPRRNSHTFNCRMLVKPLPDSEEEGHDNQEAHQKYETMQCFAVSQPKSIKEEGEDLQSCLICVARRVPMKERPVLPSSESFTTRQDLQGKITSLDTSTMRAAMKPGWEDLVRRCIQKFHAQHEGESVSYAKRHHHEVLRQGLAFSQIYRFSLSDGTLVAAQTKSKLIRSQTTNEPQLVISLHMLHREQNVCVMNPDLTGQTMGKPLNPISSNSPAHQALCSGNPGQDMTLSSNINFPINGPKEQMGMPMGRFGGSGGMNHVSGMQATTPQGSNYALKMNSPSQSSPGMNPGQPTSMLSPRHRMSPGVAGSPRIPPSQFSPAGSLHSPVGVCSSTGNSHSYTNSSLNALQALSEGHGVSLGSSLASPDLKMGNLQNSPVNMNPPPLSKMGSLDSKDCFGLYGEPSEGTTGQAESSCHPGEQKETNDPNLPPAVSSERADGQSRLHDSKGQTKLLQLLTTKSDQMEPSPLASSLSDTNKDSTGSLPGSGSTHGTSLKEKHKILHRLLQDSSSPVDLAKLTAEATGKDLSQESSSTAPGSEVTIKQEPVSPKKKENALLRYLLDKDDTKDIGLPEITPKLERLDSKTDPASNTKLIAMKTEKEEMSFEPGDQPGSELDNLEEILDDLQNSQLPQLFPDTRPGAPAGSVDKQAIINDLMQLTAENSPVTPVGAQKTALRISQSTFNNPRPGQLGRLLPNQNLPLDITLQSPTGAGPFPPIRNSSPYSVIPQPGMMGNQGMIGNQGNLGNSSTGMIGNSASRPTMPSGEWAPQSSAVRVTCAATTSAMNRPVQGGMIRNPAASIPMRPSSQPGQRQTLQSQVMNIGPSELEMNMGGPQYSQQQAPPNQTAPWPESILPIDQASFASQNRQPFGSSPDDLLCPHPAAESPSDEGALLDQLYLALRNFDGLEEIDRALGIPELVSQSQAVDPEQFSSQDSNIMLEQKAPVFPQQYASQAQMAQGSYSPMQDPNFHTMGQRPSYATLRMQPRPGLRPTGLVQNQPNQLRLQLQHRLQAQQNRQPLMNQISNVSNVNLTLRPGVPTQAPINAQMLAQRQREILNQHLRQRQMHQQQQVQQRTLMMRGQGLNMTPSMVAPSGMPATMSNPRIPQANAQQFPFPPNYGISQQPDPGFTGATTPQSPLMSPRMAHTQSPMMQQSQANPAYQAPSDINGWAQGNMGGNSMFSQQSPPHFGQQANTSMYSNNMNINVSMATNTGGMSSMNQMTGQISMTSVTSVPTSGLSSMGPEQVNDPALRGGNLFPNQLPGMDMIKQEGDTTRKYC
Broadly, the inhibition is the drop in the measured response relative to a control, in per cent. As to `O=C1N(Cc2cccc(Cl)c2)C[C@@H]2C[C@@H](c3cccc4cccnc34)N3CCC[C@@]123`, the inhibition is -23.5%.
To `CN(Cc1ccc(Cl)cc1)C(=O)CCl` belongs 25.3%; to `O=C(Nc1ccnn1C1CCN(C(=O)c2ccc(Cl)cc2)CC1)C1CC1`, -7.33%; to `Cc1nnc(SCc2nc3sc(C(=O)O)c(C)c3c(=O)[nH]2)s1`, 9.02%.
For the molecule `Nc1ccc(-c2cc3ccccc3c(=O)o2)cc1`, the inhibition was 79.1% (active).
The result for `CCC(C)[C@H](NC(=O)N1CCn2c1nc1ccccc12)C(=O)NCc1ccc(OC)cc1` (stereo not given in full) reads 8.36%; that for `CCCC(CCC)C(=O)Nc1ccc2c(c1)N(C(=O)CN1CCN(C)CC1)c1ccccc1CC2`, -4.28%.
Turning to `NCCCCCc1nnc(SCc2ccccc2Cl)o1`, the inhibition is 53.5% (active).
For the molecule `O=C(c1c[nH]c2ccccc12)C(Cl)c1ccccc1` (stereo not given), the inhibition was 33.8%.
Consider `CN(C)c1ccc(C(C[N+](=O)[O-])c2c(N)n(C)c(=O)n(C)c2=O)c(F)c1C#N` (stereo not given), for which the inhibition is 6.89%.
Regarding `COc1ccc(OC)c(NC(=O)COC(=O)CCCN=C2NS(=O)(=O)c3ccccc32)c1`, the inhibition was -10.3%.
As to `O=C(N/N=C/c1coc2ccc(Cl)cc2c1=O)c1ccncc1`, the inhibition is 31.4%.
On to `O=[N+]([O-])c1ccc(Sc2nnnn2-c2ccccc2)nc1`, for which the inhibition is 40.7%.
For `COc1cccc(CNc2nc(NCC3CC3)nc3ccsc23)c1OC`, the inhibition was 18.8%.
To `COc1cc(OC)c2c(-c3cccc(-c4ccc(N(C)C)cc4)c3)cc(=O)oc2c1` belongs 27.6%.

The values are drawn from PubChem BioAssay.
